Source: PubChem BioAssay
PfG6PD inh – PfG6PD (Plasmodium falciparum) enzyme inhibition. PfGluPho enzyme, NADPH resazurin-diaphorase fluorescence. inhibition, % at 20 µM. 350,000 tested, 0.78% active;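 active means inhibition reaching at least a set limit at 20 µM in the primary screen, cut at about 59% in these data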;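 further: 0% = DMSO wells with substrate and 100% = DMSO wells lacking glucose-6-phosphate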
M18AAP inhibitor – PfM18AAP enzyme inhibition | recombinant PfM18AAP, H-Glu-NHMec fluorogenic cleavage | inhibition, % at 7.35 µM | 290,000 tested, 1.2% active | AID 1822;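 active means inhibition above the campaign mean inhibition over all tested compounds plus 3 SD, cut at about 28% in these data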;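 further: 0% = plate median of test compound wells and 100% = 2 mM ZnCl2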
APOBEC3G inh – APOBEC3G (human) deaminase inhibition | Q9HC16 | recombinant A3G, ssDNA deamination FAM/TAMRA fluorescence | inhibition, % at 20 µM | 330,000 tested, 0.28% active | AID 493012;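 active means inhibition of at least 40% at 20 µM, with no more than 30% in the related APOBEC3A deaminase screen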;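 further: plate controls were DMSO wells with A3G for no effect and wells lacking A3G enzyme for full effect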
Target sequence (Q9HC16 whole entry, looked up): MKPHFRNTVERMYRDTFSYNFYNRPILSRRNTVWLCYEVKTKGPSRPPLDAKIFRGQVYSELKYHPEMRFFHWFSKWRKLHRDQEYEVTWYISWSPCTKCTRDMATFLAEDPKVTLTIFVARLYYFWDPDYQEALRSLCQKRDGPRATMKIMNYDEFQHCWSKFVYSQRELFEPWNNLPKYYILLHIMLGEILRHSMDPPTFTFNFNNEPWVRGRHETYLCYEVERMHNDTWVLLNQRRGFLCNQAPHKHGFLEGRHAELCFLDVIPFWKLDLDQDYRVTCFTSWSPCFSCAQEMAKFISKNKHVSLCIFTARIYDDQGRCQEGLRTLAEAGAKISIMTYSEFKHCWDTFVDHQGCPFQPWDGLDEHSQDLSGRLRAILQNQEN
A3A deaminase – inhibitors of human APOBEC3A DNA deaminase. recombinant A3A, FAM/TAMRA ssDNA deamination fluorescence. inhibition, % at 20 µM. AID 493011. 330,000 tested, 0.41% active;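 active means at least 40% inhibition at 20 µM here, with at most 30% in a related deaminase screen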;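 further: plate controls were A3A with DMSO for no effect and wells lacking A3A enzyme for full effect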
Target sequence (P31941 whole entry, looked up): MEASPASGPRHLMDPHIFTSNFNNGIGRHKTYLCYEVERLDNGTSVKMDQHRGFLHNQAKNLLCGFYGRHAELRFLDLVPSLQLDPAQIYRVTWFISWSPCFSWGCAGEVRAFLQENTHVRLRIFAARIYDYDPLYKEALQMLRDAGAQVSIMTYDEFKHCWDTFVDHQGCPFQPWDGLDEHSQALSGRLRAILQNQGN
Yeast superoxide – caloric restriction mimetics inhibiting age-related superoxide in yeast; 330,000 tested, 0.18% active; S. cerevisiae aged cells, superoxide DHE fluorescence; stronger effect = lower value; superoxide response (% of plate mean), % at 10 µM;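 active means superoxide response under a set limit, about three screen SD below normal, cut at about 65% in these data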;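 further: yeast aged for seven days with compound at 30 °C before DHE staining; 100% = average MFI of all compound-treated wells on the plate with controls excluded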
Numbers without * were called inactive. The list is not random: actives were taken first. Their share in the collection is about 2.4%.

For O=C(Nc1nc(=O)c2ccccc2s1)c1ccc(Cl)cc1 the results were PfG6PD inh 37, M18AAP inhibitor 30*, APOBEC3G inh 26, A3A deaminase 7 and Yeast superoxide 112.
For O=C(CN1C(=O)/C(=C/c2ccccc2F)Sc2ccccc21)NCC1CCCO1 (stereo unspecified) the results were PfG6PD inh -12, M18AAP inhibitor -5, APOBEC3G inh 0, A3A deaminase 2 and Yeast superoxide 106.
Screening COCCc1nc2ccc(C(=O)N(C)Cc3cccc(-n4nc(C)cc4C)c3)cc2o1 returned PfG6PD inh 7, M18AAP inhibitor -4, APOBEC3G inh -4, A3A deaminase -1 and Yeast superoxide 98.
`O=C(NC1CC1)C1CCN(S(=O)(=O)c2ccc(Cl)c([N+](=O)[O-])c2)CC1` gave PfG6PD inh 11, APOBEC3G inh 1, A3A deaminase 26 and Yeast superoxide 109.
`C=CCN(CC=C)Cc1cc(=O)n2c(-c3ccccc3)csc2n1` gave PfG6PD inh 4, M18AAP inhibitor 5, APOBEC3G inh 0, A3A deaminase 3 and Yeast superoxide 92.
For CCCN(CC(=O)Nc1ccccc1C)C(=O)CCCc1c[nH]c2ccccc12 the results were PfG6PD inh 1, APOBEC3G inh -6, A3A deaminase -6 and Yeast superoxide 134.
For Cc1scc(-c2n[nH]c(=S)n2Cc2ccccc2)c1C the results were PfG6PD inh 14, M18AAP inhibitor 32*, APOBEC3G inh 5, A3A deaminase -5 and Yeast superoxide 112.
`COc1ccc2cc(C(=O)/C=C/c3cc(OC)c(O)c(OC)c3)ccc2c1` gave PfG6PD inh 29, M18AAP inhibitor 29*, APOBEC3G inh 0, A3A deaminase -4 and Yeast superoxide 101.
For Cc1[nH][nH]c(=O)c1C(c1ccc(Cl)cc1)c1c(C)[nH][nH]c1=O the results were PfG6PD inh 7, M18AAP inhibitor 17, APOBEC3G inh -5, A3A deaminase -8 and Yeast superoxide 94.
`COCC(=O)n1nc(NCc2ccc(OC)cc2)nc1NCc1ccc(OC)cc1` gave PfG6PD inh -13, M18AAP inhibitor 28*, APOBEC3G inh -16, A3A deaminase -2 and Yeast superoxide 89.
Screening CC(=O)Oc1ccc(C23c4ccccc4C2(OC(C)=O)c2cc(OC(C)=O)ccc23)cc1 (stereo unspecified) returned PfG6PD inh 15.
`Cc1cccc(-c2n[nH]c(=S)n2/N=C/c2cccs2)c1` gave PfG6PD inh 26, M18AAP inhibitor 9, APOBEC3G inh 17, A3A deaminase -5 and Yeast superoxide 96.
`CCc1nnc(N/N=C/c2ccccc2F)n1N` gave PfG6PD inh 23, M18AAP inhibitor 62*, APOBEC3G inh 1, A3A deaminase 2 and Yeast superoxide 107.
O=C(OCc1cn([C@@H]2CN(Cc3cccs3)[C@@H](c3ccc(Cl)cc3)C[C@H]2O)nn1)c1ccccc1 was read as PfG6PD inh 30.
`CN(C)N=Nc1ccc(-c2cn(Cc3ccccc3)cn2)cc1` gave PfG6PD inh 6, M18AAP inhibitor -15, APOBEC3G inh -6, A3A deaminase -6 and Yeast superoxide 92.
CC1(C)CC(=O)C=C(c2cccc(Br)c2)C1 was read as PfG6PD inh -5, APOBEC3G inh -12, A3A deaminase -5 and Yeast superoxide 107.
`O=c1c(O[C@@H]2O[C@H](CO)[C@H](O)[C@H](O)[C@H]2O)c(-c2ccc(O)c(O)c2)oc2cc(O)cc(O)c12` gave M18AAP inhibitor 68*.
Screening CCOC(=O)c1ccc(-c2ccc(/C=N/NC(=O)Cc3nnc(N)s3)o2)cc1 returned PfG6PD inh 10, M18AAP inhibitor 29*, APOBEC3G inh -3, A3A deaminase -3 and Yeast superoxide 120.
COc1cc(N=C2C(=O)N3c4c(cccc42)C(C)=CC3(C)C)cc(OC)c1 was read as PfG6PD inh 29, M18AAP inhibitor 12, APOBEC3G inh -9, A3A deaminase -3 and Yeast superoxide 110.
Cc1nnc(Sc2cc(NCCCO)c([N+](=O)[O-])c3nonc23)s1 was read as PfG6PD inh 77* and M18AAP inhibitor -56.
Screening O=C(NCC1CCN(Cc2ccccc2F)CC1)Nc1cccc(Br)c1 returned PfG6PD inh 6, M18AAP inhibitor -4, APOBEC3G inh 3, A3A deaminase 1 and Yeast superoxide 97.
`O=C1c2c(O)cc(O)cc2O[C@H](c2ccc(O)c(O)c2)[C@@H]1O` gave M18AAP inhibitor 82*, APOBEC3G inh -6, A3A deaminase -3 and Yeast superoxide 94.
For COc1ccccc1C1=Nn2c(COc3ccccc3)nnc2SC1 the results were M18AAP inhibitor 9, APOBEC3G inh 51*, A3A deaminase -3 and Yeast superoxide 105.
Cc1cccc2c(C(=O)Nn3cnnc3)cc(-c3ccccc3Cl)nc12 was read as PfG6PD inh -12, M18AAP inhibitor 45*, APOBEC3G inh -12, A3A deaminase 6 and Yeast superoxide 108.
Screening COC(=O)Oc1nsnc1N1CCOCC1 returned PfG6PD inh 61*, M18AAP inhibitor 26, APOBEC3G inh 23, A3A deaminase 3 and Yeast superoxide 130.
Screening Oc1c(Br)cc(Br)cc1/C=N/c1nc2c(s1)CCCC2 returned PfG6PD inh 80*, M18AAP inhibitor 12, APOBEC3G inh -3, A3A deaminase -3 and Yeast superoxide 80.
`COc1ccc(C(CC(=O)c2ccc3c(c2)OCO3)C(=O)O)cc1OC` (stereo unspecified) gave PfG6PD inh -10.
`CC(C)(C)C(=O)Nc1sc2c(c1C#N)CCN(Cc1ccccc1)C2` gave PfG6PD inh -5, M18AAP inhibitor 29*, APOBEC3G inh -17, A3A deaminase -9 and Yeast superoxide 100.
For CCOC(=O)c1ccc(NC(=O)c2nc(SC)ncc2Cl)cc1 the results were PfG6PD inh -3, M18AAP inhibitor -6, APOBEC3G inh 5, A3A deaminase 3 and Yeast superoxide 90.
`Cc1cccc2sc(NNC(=O)c3cc(-c4cccs4)nc4ccccc34)nc12` gave PfG6PD inh -8, M18AAP inhibitor 31*, APOBEC3G inh -10, A3A deaminase -4 and Yeast superoxide 113.
For NNC(=O)c1nn(-c2ccccc2)cc1O the results were M18AAP inhibitor 28*, APOBEC3G inh -10, A3A deaminase -6 and Yeast superoxide 95.
`O=C(NCc1n[nH]c(=S)n1-c1ccccc1)c1cccs1` gave PfG6PD inh 19, M18AAP inhibitor 28*, APOBEC3G inh -9, A3A deaminase -5 and Yeast superoxide 101.
`O=C(Oc1cccc(C(=S)N2CCOCC2)c1)c1ccccc1` gave PfG6PD inh 31, M18AAP inhibitor 28*, APOBEC3G inh -3, A3A deaminase 0 and Yeast superoxide 98.
Screening COc1cc(C(=O)N2CCN(CCCc3ccccc3)CC2)cc(OC)c1OC returned PfG6PD inh 10, APOBEC3G inh 5, A3A deaminase -1 and Yeast superoxide 106.
